Compound activity (PubChem)
A selection: hits, their analogues and other compounds. The true share with any hit is near 9.4%.
SARS PLP yeast: inhibitors of SARS-CoV papain-like protease in yeast | S. cerevisiae expressing SARS-CoV PLpro, growth rescue | Potency, µM (series often up to 32.9 µM), most hits filed as activators | 330,000 tested, 0.19% active | AID 485353; calls by dose curve; also: nearly all actives have a fitted effect of over 55% in size
Pf growth 96h: P. falciparum growth inhibition at 96 hour, primary screen for plastid delayed-death inhibitors. Potency, µM (doses to about 28.7 µM), actives largely listed as inhibitors. 320,000 tested, 6.9% active. AID 504834. P. falciparum luciferase reporter growth, 96 h
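P. falciparum expressing integrated firefly luciferase, in erythrocytes at 2% hematocrit, 0.05% parasitemia, incubated with compounds 96 h at 37 C, 5% CO2. Growth inhibition read as loss of luminescence; two-generation exposure targets delayed-death apicoplast inhibitors.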
AMA1 RON2 block: inhibitors of Plasmodium falciparum AMA1-RON2 interaction | AlphaScreen AMA1-biotinylated RON2 peptide binding | Potency, µM (series often up to 58.2 µM), actives largely listed as inhibitors | 360,000 tested, 0.2% active; also: nearly all actives have a fitted effect of over 45% in size
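AMA1 (3D7) with his tag at 25 nM final met compounds first, then biotinylated RON2 peptide at 25 nM; detection used donor plus acceptor beads, 10 µg/mL apiece, read by AlphaScreen after 30 min at room temperature.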
Pf growth 48h: P. falciparum growth inhibition at 48 hours (one generation). 310,000 tested, 5.9% active. AID 504832. Potency, µM (top dose mostly 28.7 µM), hits mostly inhibitors. P. falciparum luciferase growth in erythrocytes, 48 h
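Luciferase-expressing parasites in RBCs, 2% Hct / 0.1% parasitemia final; RPMI 1640 + 0.5% Albumax; 37 C, 5% CO2, one generation; luminescence read-out, lower signal = inhibition.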
Large screens that a line does not name were inactive. Unless noted, calls follow the shape of the dose curve; as a rule, active = well fitted curve in the direction sought with a large enough effect; inconclusive = small, poorly fitted or top-dose-only effect, or another doubt; inactive = no such curve, though single readings can be large; an effect the other way counts as inactive or inconclusive.

CCCc1ccc(C(=O)NNC(=O)c2ccc(Cl)cc2)cc1	none
C=CCOc1cccc(C2c3c(oc4ccc(F)cc4c3=O)C(=O)N2CCCN2CCOCC2)c1 (stereo not drawn)	Pf growth 48h 12µM
c1ccc(-c2cn(C[C@H]3CC[C@H](Cn4cc(-c5ccccn5)nn4)O3)nn2)nc1	AMA1 RON2 block 1µM, Pf growth 48h inconclusive
Cc1cccc(OCCCC(=O)Nc2nnc(C3CCCO3)s2)c1C (stereo not drawn)	none
N#Cc1ccc(C23CC4CC(CC(C4)C2)C3)[nH]c1=O	Pf growth 96h 3.7µM, AMA1 RON2 block inconclusive, Pf growth 48h inconclusive
CCCCNC(=O)c1onc(CSc2nc3ccccc3[nH]2)c1C(=O)NCCCC	Pf growth 96h 3.29µM, Pf growth 48h 1.47µM
CC#CCOC(=O)c1c(C)nc2sc3c(c2c1N)CCC(O)C3 (stereo not drawn)	Pf growth 96h inconclusive, Pf growth 48h inconclusive (no result: SARS PLP yeast)
CC(=O)Nc1sc(-c2ccc(Cl)cc2)nc1-c1ccccc1	none
Cc1cc(OC(=O)c2ccccc2Cl)cc(=O)n1C	none
O=C(Nc1cccc(Cl)c1)Nc1ccc2nccnc2c1	Pf growth 96h inconclusive
COc1ccc(N)cc1S(=O)(=O)Nc1ccccc1Cl	none
CCOC(=O)c1c(-c2ccccc2)csc1NC(=O)c1nn(CC)cc1Br	Pf growth 48h 13µM (no result: Pf growth 96h)
CCOc1ccccc1C1CC(c2ccc(Br)cc2)Nc2nc(N)nn21 (stereo not drawn)	Pf growth 96h 7.38µM, Pf growth 48h inconclusive
Cc1ccc2oc3c(c(=O)c2c1)C(c1ccc(F)cc1)N(CCCN1CCOCC1)C3=O (stereo not drawn)	Pf growth 96h inconclusive (no result: AMA1 RON2 block, Pf growth 48h)
CCC(C)(C)n1nnnc1C(c1cc2cc(OC)c(OC)cc2[nH]c1=O)N1CCc2ccccc21 (stereo not drawn)	Pf growth 96h inconclusive, Pf growth 48h 1.04µM
COc1ccc(S(=O)(=O)N(CC(=O)N2CCN(c3ccccc3)CC2)c2ccccc2)cc1	Pf growth 96h inconclusive (no result: Pf growth 48h)
Cc1ccccc1CC(=O)OCC(=O)Nc1ccc(C)c(S(=O)(=O)N2CCCCC2)c1	Pf growth 96h inconclusive, Pf growth 48h 10µM
Cc1cccc(CNS(=O)(=O)c2ccc(-c3ccc(=O)[nH]n3)s2)c1	none
CCOC(=O)c1c(-c2ccccc2)csc1NC(=O)c1ccc(S(=O)(=O)N2CC(C)OC(C)C2)cc1 (stereo not drawn)	Pf growth 96h 9.3µM, Pf growth 48h 10µM
CC(C)C1N=C(c2ccc3c(c2)OCO3)CC(c2ccccc2O)N1 (stereo not drawn)	Pf growth 48h inconclusive (no result: Pf growth 96h)
COc1ccc(S(=O)(=O)N2CCN(CC(=O)Nc3cc(Cl)ccc3Cl)CC2)cc1	none
CN(C)C(Cc1ccc(Cl)cc1)C(=O)c1ccccc1 (stereo not drawn)	Pf growth 96h inconclusive
O=C(O)c1cccc(-c2noc(-c3ccccc3F)n2)c1	Pf growth 96h inconclusive, Pf growth 48h 0.3µM (no result: SARS PLP yeast, AMA1 RON2 block)
CC(=O)Nc1sc(-c2ccccc2)nc1-c1ccccc1	Pf growth 96h 4.7µM, AMA1 RON2 block inconclusive
COc1ccc(C2=NOC(Cn3c(Cc4ccc(Cl)cc4)nc4c3c(=O)n(C)c(=O)n4C)C2)cc1 (stereo not drawn)	Pf growth 96h 13.1µM
CCN1C(c2ccccc2)C(C)C(=O)C(C)C1c1ccccc1 (stereo not drawn)	Pf growth 96h 9.3µM, Pf growth 48h 12µM
COc1ccccc1C(=O)N1CCCN(C(=O)c2ccccc2OC)CC1	none
CC(=O)Nc1ccc(-c2ccnc3c2CC(C)(C(=O)Nc2ccc(F)c(Cl)c2)O3)cc1 (stereo not drawn)	none (no result: SARS PLP yeast, Pf growth 96h, Pf growth 48h)
COc1cc2cc(C(c3nnnn3C(C)(C)C)N3CCc4ccccc4C3)c(=O)[nH]c2cc1OC (stereo not drawn)	Pf growth 96h inconclusive, Pf growth 48h inconclusive
CCc1ccc(N(CC(=O)N2CCOCC2)S(C)(=O)=O)cc1	Pf growth 96h 13.1µM
Cc1ccc(N(C)C(=O)CC(C)S(=O)(=O)c2ccc3c(c2)NC(=O)CO3)cc1 (stereo not drawn)	Pf growth 96h 3.7µM
CCc1ccc(C2CC(c3ccccc3)Nc3nc(N)nn32)cc1 (stereo not drawn)	Pf growth 96h 1.85µM
Cc1ccc2[nH]c(=O)c(C(c3nnnn3C(C)(C)C)N3CCN(C(=O)c4ccco4)CC3)cc2c1 (stereo not drawn)	Pf growth 96h inconclusive, Pf growth 48h 9.28µM
COc1ccc(C(=O)NCC(=O)Nc2ccccc2)cc1OC	none (no result: Pf growth 96h)
COc1ccc(N2CCN(C(=O)CN(c3ccccc3)S(C)(=O)=O)CC2)cc1	Pf growth 96h 10.4µM
COc1ccccc1N1CCN(C(=O)CN(c2ccccc2OC)S(=O)(=O)c2ccccc2)CC1	Pf growth 96h 1.31µM, Pf growth 48h inconclusive
CCOC(=O)c1c(-c2ccccc2)csc1NC(=O)c1ccc(N2C(=O)CCC2=O)cc1	none
COc1ccccc1C1=NOC(Cn2c(NCCCO)nc3c2c(=O)n(C)c(=O)n3C)C1 (stereo not drawn)	none
Cc1nc(NC(=O)C2CC2)sc1C(=O)NC1CCCCC1	Pf growth 48h inconclusive
CCNc1c(NC(=O)c2cccs2)c(=O)oc2ccccc12	none
CCOC(=O)C1=C(C)NC(=O)NC1c1c(OCC(=O)N2CCCCC2)ccc2ccccc12 (stereo not drawn)	Pf growth 48h 11.7µM
O=C(Cn1nnc(-c2ccccc2F)n1)N1CCCCC1	none
COc1ccc(C)cc1NC(=O)CN1CCN(S(=O)(=O)c2ccc(Cl)cc2)CC1	Pf growth 96h inconclusive, Pf growth 48h 12µM
CC12CC3CC(C)(C1)CC(NCc1ccncc1)(C3)C2	Pf growth 96h inconclusive
O=C(NCC1CC1)c1onc(CSc2nc3ccccc3[nH]2)c1C(=O)NCC1CC1	Pf growth 96h 10.4µM, Pf growth 48h inconclusive
COc1ccc(C(=O)N/C(=C\c2ccco2)C(=O)NCCCn2ccnc2)cc1	none
O=C(O)c1cccc(-c2nc(-c3ccccc3C(F)(F)F)no2)c1	Pf growth 96h inconclusive, Pf growth 48h 4.1µM (no result: SARS PLP yeast, AMA1 RON2 block)
CCCCCC1CCC(c2n[nH]c(=S)n2C)CC1 (stereo not drawn)	Pf growth 96h 5.86µM, Pf growth 48h inconclusive
CCCCCCC[N+](CC)(CC)CCCCc1ccc(Cl)cc1	Pf growth 96h 0.47µM, Pf growth 48h 0.47µM (no result: SARS PLP yeast)
CCOC(=O)c1nnn(-c2nonc2N)c1CSc1ccccc1	Pf growth 96h 3.3µM (no result: Pf growth 48h)
CC1CN(C)C(C)C/C1=N\Oc1ccc([N+](=O)[O-])cc1 (stereo not drawn)	Pf growth 96h 1.04µM
Cc1ccc2cc(C(c3nnnn3C(C)(C)C)N3CCCCCC3)c(=O)[nH]c2c1 (stereo not drawn)	Pf growth 96h inconclusive, Pf growth 48h inconclusive
C=CCn1c(C2CC2)n[nH]c1=S	none
CCOC(=O)c1c(NC(=O)c2nn(CC)cc2Br)c(C#N)cn1-c1ccccc1	Pf growth 48h 9.3µM
Cc1ccc(CNS(=O)(=O)c2cc3c(cc2C)NC(=O)CO3)cc1	Pf growth 96h 4.1µM, Pf growth 48h inconclusive
Nc1nonc1-n1nnc(C(=O)N/N=C/c2ccccc2Cl)c1-c1ccc2c(c1)OCO2	Pf growth 96h 0.66µM, Pf growth 48h 2.9µM
CCC(C)c1ccccc1N1CC(C(=O)N2CCN(C(=O)c3ccco3)CC2)CC1=O (stereo not drawn)	Pf growth 96h inconclusive, Pf growth 48h inconclusive
CC1(C)Cc2nc3sc4c(SCC(=O)O)ncnc4c3cc2CO1	Pf growth 96h inconclusive, Pf growth 48h 0.83µM
CCOc1ccc(C2CC(c3ccccc3C)n3nc(N)nc3N2)cc1 (stereo not drawn)	Pf growth 96h inconclusive
Cc1cc(=O)oc2ccc(OCC(=O)N(Cc3ccc(F)cc3)Cc3ccco3)cc12	Pf growth 96h inconclusive, Pf growth 48h 10µM
Cc1ccc(C)c(OCCC(=O)OCC(=O)Nc2ccc(C)c(S(=O)(=O)N3CCCCC3)c2)c1	none
